{"source": "the supplement of paper PMC12494721", "note": "Structures can show the parent of a compound that is named as a salt. A number with no mark means an inactive call.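 The calls were made as follows: for the amine columns active = adjusted P below 0.05 in both replicates with a change the same way and a mean fold change under 0.8 or over 1.25; inactive = the rest.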"}
{"tested_on": "Klebsiella aerogenes DSM 30053", "assay": "fold change of Histamine concentration vs plate DMSO controls (fold change (ratio)); higher = more amine produced, active = hit call of the paper (significant change in both replicates, either direction)", "settings": "20 µM; incubation time: 27 h, anaerobic, 37 °C", "procedure,_shortened": "(§1)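 Each value is the fold change relative to DMSO-only wells on the same plate. Four gut bacterial strains were grown anaerobically in mGAM at 37 °C for 27 h in 80 µL wells, starting at OD 0.1 before a 1:1 dilution, with compounds at 20 µM final (sweeteners 50 µM). Whole cultures were extracted with cold acetonitrile/methanol containing 0.1% formic acid, centrifuged, and amines were quantified by LC–triple-quadrupole MS (dynamic MRM) against external calibration curves with within-batch drift correction. Values are means of 2 biological replicates.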"}
{"smiles": "C[C@@H]1C[C@@H]([C@H](O)CC2CC(=O)NC(=O)C2)C(=O)[C@@H](C)C1", "note": "[Cycloheximide]", "fold change of Histamine concentration": 1.08}
{"smiles": "CCNC1(c2cccs2)CCCCC1=O", "note": "(configuration not stated) [Tiletamine hydrochloride]", "fold change of Histamine concentration": 1.03}
{"smiles": "CCCC1COC(Cn2cncn2)(c2ccc(Cl)cc2Cl)O1", "note": "(configuration not stated)", "fold change of Histamine concentration": 0.975}
{"smiles": "ClC1C(Cl)C(Cl)C(Cl)C(Cl)C1Cl", "note": "(configuration not stated)", "fold change of Histamine concentration": 0.984}
{"smiles": "CN1C[C@H](CNC(=O)OCc2ccccc2)C[C@@H]2c3cccc4c3c(cn4C)C[C@H]21", "note": "[Metergoline]", "fold change of Histamine concentration": 0.987}
{"smiles": "O=[N+]([O-])O[C@@H]1CO[C@H]2[C@@H]1OC[C@@H]2O", "note": "[Isosorbide mononitrate]", "fold change of Histamine concentration": 0.975}
{"smiles": "C[N+]1(C)CCCCC1", "fold change of Histamine concentration": 1.01}
{"smiles": "N#Cc1nn(-c2c(Cl)cc(C(F)(F)F)cc2Cl)c(N)c1[S+]([O-])C(F)(F)F", "note": "(configuration not stated)", "fold change of Histamine concentration": 1.1}
{"smiles": "COCC(=O)N(c1c(C)cccc1C)[C@H](C)C(=O)OC", "fold change of Histamine concentration": 1}
{"smiles": "Cc1cc(C(F)(C(F)(F)F)C(F)(F)F)ccc1NC(=O)c1cccc(I)c1C(=O)NC(C)(C)CS(C)(=O)=O", "fold change of Histamine concentration": 1}
{"smiles": "CC1C=CC=CCCC=CC=CC=CC=CC(OC2OC(C)C(O)C(N)C2O)CC2OC(O)(CC(O)C(O)CCC(O)CC(O)CC(O)CC(=O)OC(C)C(C)C1O)CC(O)C2C(=O)O", "note": "(configuration not stated) [Nystatine]", "fold change of Histamine concentration": 0.962}
{"smiles": "CCOC(=O)CC(SP(=S)(OC)OC)C(=O)OCC", "note": "(configuration not stated)", "fold change of Histamine concentration": 0.998}
{"smiles": "Fc1ccc([C@]2(Cn3cncn3)O[C@H]2c2ccccc2Cl)cc1", "note": "(racemic)", "fold change of Histamine concentration": 0.991}
{"smiles": "O=C(Nc1ccccc1-c1ccc(Cl)cc1)c1cccnc1Cl", "fold change of Histamine concentration": 0.953}
{"smiles": "CCN(CC)c1nc(C)cc(OP(=S)(OC)OC)n1", "fold change of Histamine concentration": 1.01}
{"smiles": "O=C(O[C@H]1C[N+]2(CCCOc3ccccc3)CCC1CC2)C(O)(c1cccs1)c1cccs1", "note": "[Aclidinium bromide]", "fold change of Histamine concentration": 1.05}
{"smiles": "CCC(C)(c1ccc(O)cc1)c1ccc(O)cc1", "note": "[Bisphenol B]", "fold change of Histamine concentration": 1.06}
{"smiles": "CNC(=O)/C=C(\\C)OP(=O)(OC)OC", "fold change of Histamine concentration": 1.01}
{"smiles": "CO/C=C(/C(=O)OC)c1ccccc1Oc1cc(Oc2ccccc2C#N)ncn1", "fold change of Histamine concentration": 0.996}
{"smiles": "C[C@@H]1CN([C@H]2CC[C@](C#N)(c3ccc(F)cc3)CC2)CC[C@]1(C(=O)O)c1ccccc1", "note": "[Levocabastine hydrochloride]", "fold change of Histamine concentration": 1.03}
{"smiles": "O=C(O)c1nc(Cl)ccc1Cl", "fold change of Histamine concentration": 1.01}
{"smiles": "CCn1cc(C(=O)O)c(=O)c2cc3c(cc21)OCO3", "note": "[Oxolinic acid]", "fold change of Histamine concentration": "0.275 (active)"}
{"smiles": "CC(C)(C)C(O)(CCc1ccc(Cl)cc1)Cn1cncn1", "note": "(configuration not stated)", "fold change of Histamine concentration": 0.981}
{"smiles": "C[C@]12C=CC(=O)C=C1CC[C@@H]1[C@@H]2CC[C@@]2(C)[C@H]1CC[C@]2(C)O", "note": "[Methandrostenolone]", "fold change of Histamine concentration": 0.999}
{"smiles": "COP(=S)(OC)Oc1nc(Cl)c(Cl)cc1Cl", "fold change of Histamine concentration": 1.03}
{"smiles": "O=C(O)C(F)(F)C(F)(F)C(F)(F)C(F)(F)C(F)(F)C(F)(F)F", "note": "[PFHpA (Perfluoroheptanoic acid)]", "fold change of Histamine concentration": 0.997}
{"smiles": "OCC(O)CCl", "note": "(racemic)", "fold change of Histamine concentration": 1.01}
{"smiles": "CC(=O)O[C@H]1CC[C@@]2(C)C(=CC[C@@H]3[C@@H]2CC[C@]2(C)C(=O)CC[C@@H]32)C1", "note": "[Dehydroisoandosterone 3-acetate]", "fold change of Histamine concentration": 1.02}
{"smiles": "CC(C)N(C(=O)COc1nnc(C(F)(F)F)s1)c1ccc(F)cc1", "fold change of Histamine concentration": 1.02}
{"smiles": "CC(=O)OCC(=O)[C@H]1CC[C@H]2[C@@H]3CC[C@H]4C[C@H](O)CC[C@]4(C)[C@H]3C(=O)C[C@]12C", "note": "[Alfadolone acetate]", "fold change of Histamine concentration": 1.03}
{"smiles": "C[C@]12CC[C@@H]3c4ccc(OC(=O)N(CCCl)CCCl)cc4CC[C@H]3[C@@H]1CC[C@@H]2O", "note": "[Estramustine]", "fold change of Histamine concentration": 0.899}
{"smiles": "CCC(=O)Nc1ccc(Cl)c(Cl)c1", "fold change of Histamine concentration": 1.11}
{"smiles": "O=P1(N(CCCl)CCCl)NCCCO1", "note": "(configuration not stated) [Cyclophosphamide]", "fold change of Histamine concentration": 1.03}
{"smiles": "Cc1cc(C(C#N)c2ccc(Cl)cc2)c(Cl)cc1NC(=O)c1cc(I)cc(I)c1O", "note": "(configuration not stated) [Closantel]", "fold change of Histamine concentration": 0.981}
{"smiles": "COP(=S)(OC)SCN1C(=O)c2ccccc2C1=O", "fold change of Histamine concentration": 0.945}
{"smiles": "C#CCOc1ccc(CCNC(=O)C(OCC#C)c2ccc(Cl)cc2)cc1OC", "note": "(configuration not stated)", "fold change of Histamine concentration": 0.95}
{"tested_on": "Clostridium sporogenes DSM 1664", "assay": "fold change of Tryptamine concentration vs plate DMSO controls (fold change (ratio)); higher = more amine produced, active = hit call of the paper (significant change in both replicates, either direction)", "settings": "20 µM; incubation time: 27 h, anaerobic, 37 °C", "procedure,_shortened": "as §1"}
{"smiles": "C[C@@H]1C[C@@H]([C@H](O)CC2CC(=O)NC(=O)C2)C(=O)[C@@H](C)C1", "note": "[Cycloheximide]", "fold change of Tryptamine concentration": 0.956}
{"smiles": "CCNC1(c2cccs2)CCCCC1=O", "note": "(configuration not stated) [Tiletamine hydrochloride]", "fold change of Tryptamine concentration": 1.04}
{"smiles": "CCCC1COC(Cn2cncn2)(c2ccc(Cl)cc2Cl)O1", "note": "(configuration not stated)", "fold change of Tryptamine concentration": 1.04}
{"smiles": "ClC1C(Cl)C(Cl)C(Cl)C(Cl)C1Cl", "note": "(configuration not stated)", "fold change of Tryptamine concentration": 0.972}
{"smiles": "CN1C[C@H](CNC(=O)OCc2ccccc2)C[C@@H]2c3cccc4c3c(cn4C)C[C@H]21", "note": "[Metergoline]", "fold change of Tryptamine concentration": 0.943}
{"smiles": "O=[N+]([O-])O[C@@H]1CO[C@H]2[C@@H]1OC[C@@H]2O", "note": "[Isosorbide mononitrate]", "fold change of Tryptamine concentration": 0.938}
{"smiles": "C[N+]1(C)CCCCC1", "fold change of Tryptamine concentration": 0.957}
{"smiles": "N#Cc1nn(-c2c(Cl)cc(C(F)(F)F)cc2Cl)c(N)c1[S+]([O-])C(F)(F)F", "note": "(configuration not stated)", "fold change of Tryptamine concentration": 1.13}
{"smiles": "COCC(=O)N(c1c(C)cccc1C)[C@H](C)C(=O)OC", "fold change of Tryptamine concentration": 1.01}
{"smiles": "Cc1cc(C(F)(C(F)(F)F)C(F)(F)F)ccc1NC(=O)c1cccc(I)c1C(=O)NC(C)(C)CS(C)(=O)=O", "fold change of Tryptamine concentration": 0.921}
{"smiles": "CC1C=CC=CCCC=CC=CC=CC=CC(OC2OC(C)C(O)C(N)C2O)CC2OC(O)(CC(O)C(O)CCC(O)CC(O)CC(O)CC(=O)OC(C)C(C)C1O)CC(O)C2C(=O)O", "note": "(configuration not stated) [Nystatine]", "fold change of Tryptamine concentration": 0.989}
{"smiles": "CCOC(=O)CC(SP(=S)(OC)OC)C(=O)OCC", "note": "(configuration not stated)", "fold change of Tryptamine concentration": 1.06}
{"smiles": "Fc1ccc([C@]2(Cn3cncn3)O[C@H]2c2ccccc2Cl)cc1", "note": "(racemic)", "fold change of Tryptamine concentration": 1.06}
{"smiles": "O=C(Nc1ccccc1-c1ccc(Cl)cc1)c1cccnc1Cl", "fold change of Tryptamine concentration": 0.954}
{"smiles": "CCN(CC)c1nc(C)cc(OP(=S)(OC)OC)n1", "fold change of Tryptamine concentration": 1.06}
{"smiles": "O=C(O[C@H]1C[N+]2(CCCOc3ccccc3)CCC1CC2)C(O)(c1cccs1)c1cccs1", "note": "[Aclidinium bromide]", "fold change of Tryptamine concentration": 1.01}
{"smiles": "CCC(C)(c1ccc(O)cc1)c1ccc(O)cc1", "note": "[Bisphenol B]", "fold change of Tryptamine concentration": 1.04}
{"smiles": "CNC(=O)/C=C(\\C)OP(=O)(OC)OC", "fold change of Tryptamine concentration": 1.05}
{"smiles": "CO/C=C(/C(=O)OC)c1ccccc1Oc1cc(Oc2ccccc2C#N)ncn1", "fold change of Tryptamine concentration": 1.02}
{"smiles": "C[C@@H]1CN([C@H]2CC[C@](C#N)(c3ccc(F)cc3)CC2)CC[C@]1(C(=O)O)c1ccccc1", "note": "[Levocabastine hydrochloride]", "fold change of Tryptamine concentration": 1.04}
{"smiles": "O=C(O)c1nc(Cl)ccc1Cl", "fold change of Tryptamine concentration": 0.99}
{"smiles": "CCn1cc(C(=O)O)c(=O)c2cc3c(cc21)OCO3", "note": "[Oxolinic acid]", "fold change of Tryptamine concentration": "0.0614 (active)"}
{"smiles": "CC(C)(C)C(O)(CCc1ccc(Cl)cc1)Cn1cncn1", "note": "(configuration not stated)", "fold change of Tryptamine concentration": 1.24}
{"smiles": "C[C@]12C=CC(=O)C=C1CC[C@@H]1[C@@H]2CC[C@@]2(C)[C@H]1CC[C@]2(C)O", "note": "[Methandrostenolone]", "fold change of Tryptamine concentration": 0.98}
{"smiles": "COP(=S)(OC)Oc1nc(Cl)c(Cl)cc1Cl", "fold change of Tryptamine concentration": 0.986}
{"smiles": "O=C(O)C(F)(F)C(F)(F)C(F)(F)C(F)(F)C(F)(F)C(F)(F)F", "note": "[PFHpA (Perfluoroheptanoic acid)]", "fold change of Tryptamine concentration": 1.06}
{"smiles": "OCC(O)CCl", "note": "(racemic)", "fold change of Tryptamine concentration": 1.11}
{"smiles": "CC(=O)O[C@H]1CC[C@@]2(C)C(=CC[C@@H]3[C@@H]2CC[C@]2(C)C(=O)CC[C@@H]32)C1", "note": "[Dehydroisoandosterone 3-acetate]", "fold change of Tryptamine concentration": 0.937}
{"smiles": "CC(C)N(C(=O)COc1nnc(C(F)(F)F)s1)c1ccc(F)cc1", "fold change of Tryptamine concentration": 1.01}
{"smiles": "CC(=O)OCC(=O)[C@H]1CC[C@H]2[C@@H]3CC[C@H]4C[C@H](O)CC[C@]4(C)[C@H]3C(=O)C[C@]12C", "note": "[Alfadolone acetate]", "fold change of Tryptamine concentration": 1.04}
{"smiles": "C[C@]12CC[C@@H]3c4ccc(OC(=O)N(CCCl)CCCl)cc4CC[C@H]3[C@@H]1CC[C@@H]2O", "note": "[Estramustine]", "fold change of Tryptamine concentration": "0.616 (active)"}
{"smiles": "CCC(=O)Nc1ccc(Cl)c(Cl)c1", "fold change of Tryptamine concentration": 0.963}
{"smiles": "O=P1(N(CCCl)CCCl)NCCCO1", "note": "(configuration not stated) [Cyclophosphamide]", "fold change of Tryptamine concentration": 0.997}
{"smiles": "Cc1cc(C(C#N)c2ccc(Cl)cc2)c(Cl)cc1NC(=O)c1cc(I)cc(I)c1O", "note": "(configuration not stated) [Closantel]", "fold change of Tryptamine concentration": "0.0178 (active)"}
{"smiles": "COP(=S)(OC)SCN1C(=O)c2ccccc2C1=O", "fold change of Tryptamine concentration": 1.03}
{"smiles": "C#CCOc1ccc(CCNC(=O)C(OCC#C)c2ccc(Cl)cc2)cc1OC", "note": "(configuration not stated)", "fold change of Tryptamine concentration": 0.986}
